Experimental data reported in PubChem BioAssay (NCATS).
Several values for one entry are separate records, joined by “and”; a condition that tells them apart may be missing. Equal entries are not always repeated. Inconclusive results are not listed. Activity calls are given as the source filed them. Calls come from the whole dose curve; as a rule, active = well fitted cell-killing curve with a large enough effect; inconclusive = small, poorly fitted or top-dose-only effect; inactive = flat fitted curve, though single readings scatter.
Potency is the fitted concentration of half-maximal effect.

Assay: Cellular viability qHTS for adrenocortical cancer (ACC) cell line SW-13 (AID 1963989); note: nearly all actives have a fitted effect of over 65% in size;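 for activity (max response): cells grown in serum-free medium with ITS supplement; % is set by controls: 0 for no effect and ±100 for the full control effect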
Conditions: SW-13 ACC cells viability, CellTiter-Glo, 48 h; activity (max response): stronger effect = lower value
In short: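 SW-13 cells in ITS-supplemented serum-free DMEM were plated overnight, then exposed for 48 h at 37C to compound titrations (up to 46 uM final). Viability was read by CellTiter-Glo luminescence; four-parameter logistic fits gave IC50 and efficacy.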
For `Cc1ccccc1N1CCN(CCc2nnc3n2CCCC3)CC1`, the activity (max response) was 9.97% (inactive). In the case of `Oc1ccc(Cl)cc1Cc1cc(Cl)ccc1O`, the Potency is reported as 5.17 µM (active). For `CN[C@@H]1[C@H](O[C@H]2[C@H](O[C@@H]3[C@@H](O)[C@H](O)[C@@H](N=C(N)N)[C@H](O)[C@H]3N=C(N)N)O[C@@H](C)[C@]2(O)C=O)O[C@@H](CO)[C@H](O)[C@H]1O`, the activity (max response) was 6.19% (inactive). For `CC(=O)OCC(=O)[C@@]1(O)CCC2C3CCC4=CC(=O)CC[C@]4(C)C3[C@@H](O)C[C@@]21C` (stereo not given in full), the activity (max response) was -1.87% (inactive). With `CC1=C(/C=C/C(C)=C/C=C/C(C)=C\C(=O)O)C(C)(C)CCC1` the activity (max response) was -0.514% (inactive). With `Cc1c(C)c2c(c(C)c1OC(=O)CCC(=O)OCCO)CC[C@@](C)(CCC[C@H](C)CCC[C@H](C)CCCC(C)C)O2` the Potency was 18.4 µM (active). With `CC(=O)O[C@]1(C(C)=O)CC[C@H]2[C@@H]3C=C(Cl)C4=CC(=O)[C@@H]5C[C@@H]5[C@]4(C)[C@H]3CC[C@@]21C` the activity (max response) was -7.85% (inactive) and -11.2% (inactive). With `C=CCN1CCc2nc(N)sc2CC1` the activity (max response) was 1.2% (inactive). In the case of `C[C@]12CCC(=O)C=C1[C@@H]1C[C@@H]1[C@H]1[C@@H]3[C@@H]4C[C@@H]4[C@@]4(CCC(=O)O4)[C@@]3(C)CC[C@@H]12`, the activity (max response) is reported as -8.86% (inactive) and -13.4% (inactive). For `CC1(C)C(N(O)C(=O)Nc2ccc(Cl)cc2)N(c2ccc(Cl)cc2)C(=O)N1CC(=O)N/N=C/C=C/c1ccc([N+](=O)[O-])o1` (stereo not given), the Potency was 25.1 µM (active). For `CC[C@]12C=CCN3CC[C@@]4(c5cc([C@@]6(C(=O)OC)CC7C[C@@H](C(C)(F)F)CN(Cc8c6[nH]c6ccccc86)C7)c(OC)cc5N(C)[C@H]4[C@@](O)(C(=O)OC)[C@@H]1OC(C)=O)[C@@H]32` (stereo not given in full), the Potency was 0.282 µM (active). In the case of `Cc1cc(-n2c(=O)ccc3cnc4[nH]ccc4c32)ccc1F`, the activity (max response) is reported as -19.3% (inactive). With `CC(=O)Oc1cccc(O)c1` the activity (max response) was 7.39% (inactive). In the case of `COC(=O)C(c1ccccc1Cl)N1CCc2sccc2C1` (stereo not given), the activity (max response) is reported as 0.0767% (inactive). For `CCNC(=O)CCC/C=C\C[C@@H]1[C@@H](/C=C/C(O)CCc2ccccc2)[C@@H](O)C[C@@H]1O` (stereo not given in full), the activity (max response) was -10.9% (inactive). With `CS(=O)(=O)Nc1ccc([N+](=O)[O-])cc1Oc1ccccc1` the activity (max response) was 9.34% (inactive) and -1.91% (inactive). With `Cc1cc(C)c2c(c1)[C@@H](N(Cc1cc(C(F)(F)F)cc(C(F)(F)F)c1)c1nnn(C)n1)CCCN2CC1CCC(C(=O)O)CC1` (stereo not given in full) the activity (max response) was -23.9% (inactive). With `CC[C@@]1(O)C(=O)OCc2c1cc1n(c2=O)Cc2c-1nc1cc(F)c(C)c3c1c2[C@@H](N)CC3` the Potency was 0.794 µM (active). With `O=C(O)CNC(=O)CNC(=O)CNC(=O)CSC(=O)c1ccccc1` the activity (max response) was -23.1% (inactive). In the case of `CC1(C)O[C@@H]2C[C@H]3[C@@H]4CCC5=CC(=O)CC[C@]5(C)[C@@]4(F)[C@@H](O)C[C@]3(C)[C@]2(C(=O)CCl)O1`, the activity (max response) is reported as 9.64% (inactive). With `OC[C@H]1O[C@@H](n2cnc3c(=S)nc[nH]c32)[C@H](O)[C@@H]1O` the Potency was 9.2 µM (active). For `COc1ccccc1[C@H](c1cccc2ccccc12)[C@@](C)(C#N)C(=O)N1CCC(c2cccc(C(F)(F)F)c2)CC1`, the activity (max response) was -5.9% (inactive). In the case of `CCOC(=O)O[C@]1(C(=O)OCCl)CC[C@H]2[C@@H]3CCC4=CC(=O)C=C[C@]4(C)[C@H]3[C@@H](O)C[C@@]21C`, the activity (max response) is reported as 8.33% (inactive) and -8.79% (inactive). In the case of `COc1cc([C@H]2Oc3cc([C@H]4Oc5cc(O)cc(O)c5C(=O)[C@@H]4O)ccc3O[C@@H]2CO)ccc1O`, the activity (max response) is reported as 11.7% (inactive) and -16.7% (inactive). For `COC(=O)C1=C(C)NC(c2ncc(F)cc2F)=N[C@@H]1c1ccc(F)cc1Cl`, the activity (max response) was -20.4% (inactive).

Assay: Cellular viability qHTS for adrenocortical cancer (ACC) cell line NCI-H295R (AID 1963990); note: nearly all actives have a fitted effect of over 60% in size
Conditions: CellTiter-Glo ATP luminescence, 48 h; series mostly up to 46.1 µM
In short: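 Luminescent ATP read-out (CellTiter-Glo, 20 min RT) after 48 h drug exposure of NCI-H295R cells; a titration up to 46 uM final. Data normalized to doxorubicin (100% inhibition) and DMSO (0%); 4-parameter fit gives IC50, max response.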
In the case of `CC(O)C(=O)O` (stereo not given), the Potency is reported as “inactive”. In the case of `COc1cccc(-c2cc(F)ccc2C2Cc3nc(N)nc(C)c3C(=O)N2)n1` (stereo not given), the Potency is reported as 0.0501 µM (active). For `O=c1cc(N2CCOCC2)oc2c(-c3ccc4c(c3)OCCO4)csc12`, the Potency was 2.51 µM (active). In the case of `CCc1cc2cc(OC)c(OC)cc2c(Cc2ccccc2)n1`, the Potency is reported as “inactive”. For `COc1cc(O)cc(O)c1`, the Potency was “inactive”. With `O=C(Nc1cnn2ccc(N3CCC[C@@H]3c3cc(F)ccc3F)nc12)N1CC[C@H](O)C1` the Potency was “inactive”. With `CCNC(=O)NCCCOc1cccc(CN2CCCCC2)c1` the Potency was “inactive”. With `CN(C)C/C=C/C(=O)Nc1ccc(C(=O)N2CCC[C@@H](Nc3ncc(Cl)c(-c4c[nH]c5ccccc45)n3)C2)cc1` the Potency was 10 µM (active). In the case of `CCCCOc1nc(N)c2c(n1)N(Cc1cccc(CN3CCCC3)c1)CC(=O)N2`, the Potency is reported as “inactive”. With `O=c1ncccn1[C@@H]1O[C@H](CO)[C@@H](O)[C@H]1O` the Potency was “inactive”. With `Nc1c(I)cc(I)c(C(=O)N(CCC(=O)O)c2ccccc2)c1I` the Potency was “inactive”. In the case of `Cc1[nH]c2ccc(F)cc2c1-c1nc2c3cccnc3c3ncccc3c2[nH]1`, the Potency is reported as 3.16 µM (active). In the case of `COC1CC(C(=O)c2ccc3c(N)ncc(-c4ccc(-c5cnn(C)c5)cc4)c3n2)C1` (stereo not given), the Potency is reported as “inactive”. For `Clc1ccccc1CN1CCc2sccc2C1`, the Potency was “inactive”. In the case of `CC1(C)O[C@@H]2C[C@H]3[C@@H]4CCC5=CC(=O)C=C[C@]5(C)[C@@]4(F)[C@@H](O)C[C@]3(C)[C@]2(C(=O)CO)O1`, the Potency is reported as “inactive”. With `Cc1ccccc1N1CCN(CCc2nnc3n2CCCC3)CC1` the Potency was “inactive”. For `Oc1ccc(Cl)cc1Cc1cc(Cl)ccc1O`, the Potency was 5.17 µM (active). For `CN[C@@H]1[C@H](O[C@H]2[C@H](O[C@@H]3[C@@H](O)[C@H](O)[C@@H](N=C(N)N)[C@H](O)[C@H]3N=C(N)N)O[C@@H](C)[C@]2(O)C=O)O[C@@H](CO)[C@H](O)[C@H]1O`, the Potency was “inactive”. With `CC(=O)OCC(=O)[C@@]1(O)CCC2C3CCC4=CC(=O)CC[C@]4(C)C3[C@@H](O)C[C@@]21C` (stereo not given in full) the Potency was “inactive”. With `CC1=C(/C=C/C(C)=C/C=C/C(C)=C\C(=O)O)C(C)(C)CCC1` the Potency was “inactive”. For `Cc1c(C)c2c(c(C)c1OC(=O)CCC(=O)OCCO)CC[C@@](C)(CCC[C@H](C)CCC[C@H](C)CCCC(C)C)O2`, the Potency was 13 µM (active). In the case of `CC(=O)O[C@]1(C(C)=O)CC[C@H]2[C@@H]3C=C(Cl)C4=CC(=O)[C@@H]5C[C@@H]5[C@]4(C)[C@H]3CC[C@@]21C`, the Potency is reported as “inactive”. In the case of `C=CCN1CCc2nc(N)sc2CC1`, the Potency is reported as “inactive”. In the case of `C[C@]12CCC(=O)C=C1[C@@H]1C[C@@H]1[C@H]1[C@@H]3[C@@H]4C[C@@H]4[C@@]4(CCC(=O)O4)[C@@]3(C)CC[C@@H]12`, the Potency is reported as “inactive”. In the case of `CC1(C)C(N(O)C(=O)Nc2ccc(Cl)cc2)N(c2ccc(Cl)cc2)C(=O)N1CC(=O)N/N=C/C=C/c1ccc([N+](=O)[O-])o1` (stereo not given), the Potency is reported as 20 µM (active). With `CC[C@]12C=CCN3CC[C@@]4(c5cc([C@@]6(C(=O)OC)CC7C[C@@H](C(C)(F)F)CN(Cc8c6[nH]c6ccccc86)C7)c(OC)cc5N(C)[C@H]4[C@@](O)(C(=O)OC)[C@@H]1OC(C)=O)[C@@H]32` (stereo not given in full) the Potency was 0.708 µM (active). In the case of `Cc1cc(-n2c(=O)ccc3cnc4[nH]ccc4c32)ccc1F`, the Potency is reported as “inactive”. With `CC(=O)Oc1cccc(O)c1` the Potency was “inactive”. For `COC(=O)C(c1ccccc1Cl)N1CCc2sccc2C1` (stereo not given), the Potency was “inactive”. With `CCNC(=O)CCC/C=C\C[C@@H]1[C@@H](/C=C/C(O)CCc2ccccc2)[C@@H](O)C[C@@H]1O` (stereo not given in full) the Potency was “inactive”. For `CS(=O)(=O)Nc1ccc([N+](=O)[O-])cc1Oc1ccccc1`, the Potency was “inactive”. In the case of `Cc1cc(C)c2c(c1)[C@@H](N(Cc1cc(C(F)(F)F)cc(C(F)(F)F)c1)c1nnn(C)n1)CCCN2CC1CCC(C(=O)O)CC1` (stereo not given in full), the Potency is reported as “inactive”. With `CC[C@@]1(O)C(=O)OCc2c1cc1n(c2=O)Cc2c-1nc1cc(F)c(C)c3c1c2[C@@H](N)CC3` the Potency was 5.01 µM (active). With `O=C(O)CNC(=O)CNC(=O)CNC(=O)CSC(=O)c1ccccc1` the Potency was “inactive”. With `CC1(C)O[C@@H]2C[C@H]3[C@@H]4CCC5=CC(=O)CC[C@]5(C)[C@@]4(F)[C@@H](O)C[C@]3(C)[C@]2(C(=O)CCl)O1` the Potency was “inactive”. For `OC[C@H]1O[C@@H](n2cnc3c(=S)nc[nH]c32)[C@H](O)[C@@H]1O`, the Potency was 2.31 µM (active). For `COc1ccccc1[C@H](c1cccc2ccccc12)[C@@](C)(C#N)C(=O)N1CCC(c2cccc(C(F)(F)F)c2)CC1`, the Potency was “inactive”. In the case of `CCOC(=O)O[C@]1(C(=O)OCCl)CC[C@H]2[C@@H]3CCC4=CC(=O)C=C[C@]4(C)[C@H]3[C@@H](O)C[C@@]21C`, the Potency is reported as “inactive”. For `COc1cc([C@H]2Oc3cc([C@H]4Oc5cc(O)cc(O)c5C(=O)[C@@H]4O)ccc3O[C@@H]2CO)ccc1O`, the Potency was “inactive”. For `COC(=O)C1=C(C)NC(c2ncc(F)cc2F)=N[C@@H]1c1ccc(F)cc1Cl`, the Potency was “inactive”.
